Results filed as inconclusive are left out. Calls of active or inactive are those of the source. The calls were made as follows: active = hit-call score of the fitted dose curve at least 0.9, where 1 is the maximum; inconclusive = response in the unintended direction; inactive = score below 0.9.
biological target: rat Acetylcholinesterase (AChE), Ache (gene 83817) (UniProt P37136); assay: NVS_ENZ_rAChE: NovaScreen (NVS) Enzymatic Assay for rat Acetylcholinesterase (AChE) (AID 2283233)
Procedure: NVS_ENZ_rAChE is a biochemical, single-readout assay that uses extracted gene-proteins from Rat brain membranes in a tissue-based cell-free assay. Measurements were taken 0.33 hour after chemical dosing in a 96-well plate.NVS_ENZ_rAChE is one of one assay component(s) measured or calculated from the NVS_ENZ_rAChE assay. It is designed to make measurements of enzyme activity, a form of enzyme reporter, as detected with absorbance signals by Colorimetric technology.Data from the assay component NVS_ENZ_rAChE was analyzed into 1 assay endpoint. This assay endpoint, NVS_ENZ_rAChE, was analyzed in the positive analysis fitting direction relative to DMSO as the negative control and baseline of activity. Using a type of enzyme reporter, loss-of-signal activity can be used to understand changes in the enzymatic activity as they relate to the gene Ache. Furthermore, this assay endpoint can be referred to as a primary readout, because this assay has produced multiple assay endpoints where this one serves a enzymatic activity function. To generalize the intended target to other relatable targets, this assay endpoint is annotated to the esterase intended target family, where the subfamily is acetylcholinesterase.
Binding assays used specific radioligands (tritiated, iodinated) with non-radioactive competitive displacement ligands in agonist or antagonist protocols (as indicated) and various reference compounds and inhibitors to titrate specific binding to receptors and transporters. Most enzyme assays (CYPs, kinases, phosphatases, proteases, HDACs) used recombinant protein and specific substrates (fluorescence mostly, some colorimetric and radioactive) and inhibitors, followed by a biochemical separation of substrate and product. All assays for the biochemical HTS were initially run in duplicate at a single concentration (10 uM for CYP450 assays and 25 uM for all others). Assay-chemical combinations meeting a pre-defined threshold (e.g., 30% inhibition and other criteria defined below) were then run in singleton concentration-response format with maximum concentration of 20 uM for CYPs and 50 uM for all others. Each assay was run with positive and negative controls, and concurrent controls on every plate. The follow-up (secondary) screen tested active chemical-pairs in concentration series, as well as a few additional assays not tested in the primary screen, some selected negative inactives, and several cases re-run in the concentration series for confirmatory purposes.

Sequence of rat Acetylcholinesterase (AChE), Ache (gene 83817) (P37136 whole entry, looked up): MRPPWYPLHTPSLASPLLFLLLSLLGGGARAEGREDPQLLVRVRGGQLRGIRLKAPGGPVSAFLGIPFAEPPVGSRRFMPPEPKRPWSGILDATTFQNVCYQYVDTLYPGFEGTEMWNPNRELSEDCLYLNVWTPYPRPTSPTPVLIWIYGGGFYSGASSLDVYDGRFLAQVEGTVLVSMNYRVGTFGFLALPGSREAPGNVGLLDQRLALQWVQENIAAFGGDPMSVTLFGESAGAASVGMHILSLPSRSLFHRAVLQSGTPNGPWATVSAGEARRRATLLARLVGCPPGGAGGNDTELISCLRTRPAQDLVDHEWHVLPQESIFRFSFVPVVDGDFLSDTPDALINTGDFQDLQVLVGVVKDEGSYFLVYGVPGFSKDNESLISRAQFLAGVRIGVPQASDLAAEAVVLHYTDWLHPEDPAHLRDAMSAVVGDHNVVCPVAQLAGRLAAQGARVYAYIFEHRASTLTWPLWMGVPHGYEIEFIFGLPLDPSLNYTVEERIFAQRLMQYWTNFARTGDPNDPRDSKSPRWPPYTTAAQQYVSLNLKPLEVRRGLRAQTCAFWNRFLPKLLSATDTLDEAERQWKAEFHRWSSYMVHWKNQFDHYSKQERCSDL

SMILES | outcome | AC50
CC(=NC#N)N(C)Cc1ccc(Cl)nc1 | inactive | 
O=[N+]([O-])c1cc(C(F)(F)F)c(Cl)c([N+](=O)[O-])c1Nc1ncc(C(F)(F)F)cc1Cl | inactive | 
CCCSP(=O)(OCC)Oc1ccc(Br)cc1Cl (stereo unspecified) |  | 2.32 µM (active)
CNC(=O)ON=C(SC)C(=O)N(C)C |  | 3.26 µM (active)
COP(=O)(OC)OC(Br)C(Cl)(Cl)Br (stereo unspecified) |  | 1.01 µM (active)
CCOC(=O)CC(SP(=O)(OC)OC)C(=O)OCC (stereo unspecified) |  | 0.917 µM (active)
CNC(=O)Oc1cccc2c1OC(C)(C)O2 |  | 0.797 µM (active)
CNC(=O)ON=C(C)SC |  | 3.86 µM (active)
COP(=O)(OC)SCn1c(=O)oc2cc(Cl)cnc21 |  | 2.11 µM (active)
CCOP(=S)(OCC)OC(Cl)C(Cl)(Cl)Cl (stereo unspecified) |  | 4.06 µM (active)
S=C1NCCN1 |  | 14.3 µM (active)
